High-throughput results (PubChem BioAssay)
GPR151 activ = human GPR151 activation; actives 1% (n = 650,000); activation, % at 11.2 µM; AID 1508602; Q8TDV0; PathHunter beta-arrestin GPR151 cells, luminescence; in the data active = activation above about 4.9%;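 also: 0% = median of compound wells and 100% = cells with positive control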
MITF inh = blocks human microphthalmia-associated transcription factor; O75030; AlphaScreen MITF homodimerization, bead proximity signal; inhibition, % at 2.6 µM; actives 0.91% (n = 650,000); in the data active = inhibition above about 50%;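 also: 0% = vehicle wells with protein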
TEAD-YAP block = TEAD-YAP interaction inhibition; HEK-TIYL cells, TEAD-Gal4/YAP UAS-luciferase luminescence; inhibition, % at 9.12 µM; actives 1.4% (n = 640,000); in the data active = inhibition above about 32%;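 also: 0% = median of test compound wells and 100% = reference inhibitor wells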
FBW7 activator = activators of human E3 ligase FBW7; Q969H0; AlphaScreen FBW7–phospho-cyclin E peptide binding, activator screen; normalized activity (activation), % at 26.1 µM; actives 0.13% (n = 650,000); in the data active = normalized activity above about 1.9%;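 also: purified mutant Fbw7 with reduced substrate affinity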
Target sequence (Q969H0 whole entry, looked up): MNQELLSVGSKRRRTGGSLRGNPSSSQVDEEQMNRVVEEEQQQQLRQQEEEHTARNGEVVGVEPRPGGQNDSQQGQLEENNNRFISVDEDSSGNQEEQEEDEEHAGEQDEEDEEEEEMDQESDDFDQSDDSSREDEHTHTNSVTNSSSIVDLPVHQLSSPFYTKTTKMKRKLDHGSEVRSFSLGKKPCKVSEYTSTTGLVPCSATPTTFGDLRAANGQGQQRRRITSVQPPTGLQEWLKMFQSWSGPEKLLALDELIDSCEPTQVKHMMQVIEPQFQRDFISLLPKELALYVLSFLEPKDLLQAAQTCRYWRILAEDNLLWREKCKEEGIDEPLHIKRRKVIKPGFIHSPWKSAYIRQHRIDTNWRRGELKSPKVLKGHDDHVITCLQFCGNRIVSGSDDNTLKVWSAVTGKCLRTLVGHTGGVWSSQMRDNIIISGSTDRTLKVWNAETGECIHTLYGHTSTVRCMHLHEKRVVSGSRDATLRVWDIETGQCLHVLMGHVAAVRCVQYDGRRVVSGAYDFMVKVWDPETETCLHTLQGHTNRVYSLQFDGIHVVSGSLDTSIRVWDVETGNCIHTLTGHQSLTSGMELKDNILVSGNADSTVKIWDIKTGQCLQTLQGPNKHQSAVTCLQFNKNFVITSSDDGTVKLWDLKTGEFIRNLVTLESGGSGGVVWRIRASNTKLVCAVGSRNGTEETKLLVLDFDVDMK
MITF inh conf = human MITF inhibition, confirmation; shares compounds with MITF inh; AlphaScreen MITF homodimerization, biotin/His-MITF beads; inhibition, % at 2.6 µM; actives 16% (n = 4,700); AID 1259372;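 active = inhibition above a cutoff derived from the DMSO control wells, cut at about 28% in these data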;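 also: 0% = MITF dimer wells with DMSO only; inhibitors lower the bead chemiluminescence by keeping MITF from dimerizing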
AS interf DR = counter-screen: compounds optically interfering with AlphaScreen. shares compounds with MITF inh. AlphaScreen optical interference counterscreen, cell-free. IC50, µM. actives 6% (n = 480). AID 1259373; call rule not given here
AlphaScreen intf2 = counter-screen: compounds optically interfering with AlphaScreen. shares compounds with MITF inh. LysRS AlphaScreen counterscreen, signal interference, triplicate. inhibition, % at 2.6 µM. actives 7.6% (n = 4,700);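 active = inhibition above a cutoff derived from the DMSO control wells, cut at about 30% in these data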
Active calls of the source: *. A selection: hits, their analogues and other compounds. The true share with any hit is near 3.4%.

How did Cc1ccccc1Nc1c(C)c(C)nc2ncnn12 do in these assays?
GPR151 activ: 0; MITF inh: -6; TEAD-YAP block: -2; FBW7 activator: 0

How did CCn1c2ccccc2c2cc(CN3CCN(Cc4ccc(OC)c(Br)c4)CC3)ccc21 do in these assays?
GPR151 activ: 0; MITF inh: 60*; TEAD-YAP block: 1; FBW7 activator: -1; MITF inh conf: 14; AlphaScreen intf2: 19

Results for COc1cc(CN2CCN(C3CCCC(C)C3)CC2)cc(OC)c1O (stereo unspecified) ?
GPR151 activ: 0; MITF inh: 74*; TEAD-YAP block: 6; FBW7 activator: 0; MITF inh conf: 9; AlphaScreen intf2: 26

What do the screens show for `CC(C)CCNCC(=O)Nc1ccccc1N1CCCCC1`?
GPR151 activ: 1; MITF inh: 58*; TEAD-YAP block: -3; FBW7 activator: 0; MITF inh conf: 7; AlphaScreen intf2: 18

Results for c1ccc2cc(CN3CCSCC3)ccc2c1 ?
GPR151 activ: 1; MITF inh: 57*; TEAD-YAP block: -6; FBW7 activator: 0; MITF inh conf: 1; AlphaScreen intf2: 0

Results for CCOC(=O)C1=C(C)NC2=C(C(=O)CC(c3ccccc3)C2)C1c1cc(OC)ccc1OC (stereo unspecified) ?
GPR151 activ: 2; MITF inh: -2; TEAD-YAP block: 1; FBW7 activator: 0

How did CN(Cc1ccccc1)C(=O)c1cc(-c2ccccc2O)no1 do in these assays?
GPR151 activ: -1; MITF inh: 7; TEAD-YAP block: -11; FBW7 activator: 0

Results for NC(=O)c1cc2ccccc2o/c1=N\NC(=O)c1ccccc1Nc1ccccc1 ?
GPR151 activ: -1; MITF inh: 17; TEAD-YAP block: 9; FBW7 activator: 1

How did CC(O)CNCCCOc1ccc(Cl)cc1C(C)(C)C (stereo unspecified) do in these assays?
GPR151 activ: 1; MITF inh: 52*; TEAD-YAP block: 7; FBW7 activator: 0; MITF inh conf: -8; AlphaScreen intf2: 57*

Results for CC12CCC(C(=O)Nc3ccc(Cl)c(Cl)c3)(CC1=O)C2(C)C (stereo unspecified) ?
GPR151 activ: 2; MITF inh: 2; TEAD-YAP block: 8; FBW7 activator: 0

How did OCC1CCCN1c1nc(NC2CCN(Cc3ccccc3)CC2)c2ncn(C3CCCCC3)c2n1 (stereo unspecified) do in these assays?
GPR151 activ: -1; MITF inh: 2; TEAD-YAP block: -15; FBW7 activator: 0

What do the screens show for `COc1ccc(OC)c(CN2CCN(CC3CC4C=CC3C4)CC2)c1` (stereo unspecified)?
GPR151 activ: 0; MITF inh: 35; TEAD-YAP block: -6; FBW7 activator: 0

Results for CN(C)CCCN(CCCN(C)C)CC(c1ccccc1)c1ccccc1 ?
GPR151 activ: 0; MITF inh: 55*; TEAD-YAP block: 9; FBW7 activator: 1; MITF inh conf: -4; AlphaScreen intf2: 0

How did c1ccc(-c2cc(NCCCn3ccnc3)nc(-c3cccnc3)n2)cc1 do in these assays?
GPR151 activ: 1; MITF inh: 53*; TEAD-YAP block: 15; FBW7 activator: -1; MITF inh conf: 24; AlphaScreen intf2: 39*

Results for O=C(CCc1cnccn1)N1CCc2c([nH]c3ccccc23)C1C1CCCCC1 (stereo unspecified) ?
GPR151 activ: 0; MITF inh: 8; TEAD-YAP block: -53; FBW7 activator: 0

How did CCOC(=O)c1c(NC(=O)C(C)Sc2nnc(CNC(=O)c3ccc(OC)cc3)n2-c2ccc(OCC)cc2)sc2c1CCC2 (stereo unspecified) do in these assays?
GPR151 activ: 0; MITF inh: 0; TEAD-YAP block: 3; FBW7 activator: 0

Results for O=C(COc1ccccc1)NCc1nnc2n1CCN(CC1CC=CCC1)CC2 (stereo unspecified) ?
GPR151 activ: -1; MITF inh: -4; TEAD-YAP block: 4; FBW7 activator: 0

Results for O=C1CC(c2ccccc2)=NO1 ?
GPR151 activ: -1; MITF inh: 56*; TEAD-YAP block: -6; FBW7 activator: 0; MITF inh conf: 13; AlphaScreen intf2: 12

Results for COc1cccc(C(=O)Nc2ccc(Br)cc2C(=O)O)c1 ?
GPR151 activ: -4; MITF inh: 14; TEAD-YAP block: -8; FBW7 activator: 0

What do the screens show for `CCc1ccc(CN2CCN(S(=O)(=O)c3ccccc3)CC2)cc1`?
GPR151 activ: -1; MITF inh: 55*; TEAD-YAP block: 1; FBW7 activator: 0; MITF inh conf: 4; AlphaScreen intf2: 4

Results for CCc1ccc(CN2CCN(S(=O)(=O)Cc3ccccc3)CC2)cc1 ?
GPR151 activ: -2; MITF inh: 60*; TEAD-YAP block: 15; FBW7 activator: 0; MITF inh conf: 6; AlphaScreen intf2: 13

Results for c1ccc(OCCN2CCOCC2)cc1 ?
GPR151 activ: -2; MITF inh: 54*; TEAD-YAP block: 2; FBW7 activator: 0; MITF inh conf: 0; AlphaScreen intf2: 10

Results for Cc1cccc(/C=C/C(=O)NCc2ccc(F)cc2)c1 ?
GPR151 activ: 0; MITF inh: 0; TEAD-YAP block: -9; FBW7 activator: 0

Results for O=[N+]([O-])c1ccc(CN2CCC(N3CCN(c4ccccc4)CC3)CC2)cc1 ?
GPR151 activ: -2; MITF inh: 78*; TEAD-YAP block: 17; FBW7 activator: 1; MITF inh conf: 4; AlphaScreen intf2: 5

Results for CC12CCC(C(=O)N(NC(=O)CCc3ccccc3)C1=O)C2(C)C (stereo unspecified) ?
GPR151 activ: 3; MITF inh: 65*; TEAD-YAP block: 12; FBW7 activator: 0; MITF inh conf: -4; AlphaScreen intf2: 11

What do the screens show for `FC(F)(F)Oc1ccc(Cn2c(COc3ccc(Cl)cc3Cl)nc3ccccc32)cc1`?
GPR151 activ: 0; MITF inh: -7; TEAD-YAP block: 2; FBW7 activator: 0

What do the screens show for `COc1ccc(C(N)c2nccn2C)cc1OC` (stereo unspecified)?
GPR151 activ: -1; MITF inh: 64*; TEAD-YAP block: -2; FBW7 activator: 0; MITF inh conf: 26; AlphaScreen intf2: 61*

How did O=C(COC(=O)c1ccc2ccccc2n1)c1ccccc1 do in these assays?
GPR151 activ: 0; MITF inh: -1; TEAD-YAP block: 1; FBW7 activator: 0

Results for COc1cc(N2CCN(C(=O)c3ccc(OC)c(OC)c3)CC2)nc(C)n1 ?
GPR151 activ: 0; MITF inh: 107*; TEAD-YAP block: 8; FBW7 activator: 0; MITF inh conf: -4; AlphaScreen intf2: -8
